Source: the OligoGym collection

Molecular target: CDC23
Assay: pooled miR-30 sensor sort-seq; sequence = guide strand
Conditions: shRNA
Further: reference of the scale not given here.

Sequence	sensor-assay potency score (higher = more potent)
TAAGAATCAAACATCATTCTGG	0.585
TAAATGCACAACACTTTTGTGC	-0.535
TTTATTAAAACAGACCAGCTTG	-0.155
TTTGTGCACAAGTTGAAGCTTC	-0.382
TCTATCAACTGCAACTCTGTGT	0.16
TTGAGTGGAGAAACTCTGCGTG	0.52
TATAATCCTATCTCCTTGCTTG	0.291
TAGTTGATTGAGTTTCTCGTAA	-0.361
TATAGCTAACAATATAGCCATC	-1.75
